Drawing on PubChem BioAssay (EPA / NIEHS), this text covers outcome and AC50 for four compounds.

Each structure is given as a SMILES string. Calls of active or inactive are those of the source. How the source made its calls: active means hit-call score of the fitted dose curve at least 0.9, where 1 is the maximum; inactive means score below 0.9.

Assay [1] in a line: ATG_GLI_CIS: Attagene CIS-FACTORIAL HepG2 Assay for human Zinc Finger Protein GLI1 (AID 2282945). Particulars: HepG2, Attagene cis-factorial reporter mRNA, GLI element; actives raise or lower the signal. The procedure, abridged: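 Bidirectional curve fits relative to DMSO, using reporter mRNA levels from RT-PCR plus capillary electrophoresis. Cells were HepG2 transiently carrying cis-regulated reporter constructs, harvested 24 h after dosing.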

For assay [2], the target named is Bile acid receptor (Homo sapiens) (UniProt Q96RI1). The assay is described as follows: ATG_IR1_CIS: Attagene CIS-FACTORIAL HepG2 Assay for human Nuclear Receptor Subfamily 1 Group H Member 4 (NR1H4), IR1 submotif (AID 2282946). Particulars: IR1 reporter transcription, actives raise or lower the signal. The procedure, abridged:
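HepG2 cells transiently transfected with multiplexed cis-element reporter units read endogenous transcription factor activity. After 24 h compound exposure, reporter mRNA was quantified by RT-PCR, fluorescent labelling, HpaI digestion and capillary electrophoresis; bidirectional fitting versus DMSO baseline.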

Assay [3] is described as follows: ATG_GRE_CIS: Attagene CIS-FACTORIAL HepG2 Assay for human Glucocorticoid Response Elements (GRE) (AID 2282947). Particulars: HepG2 GRE cis-reporter, Attagene multiplex mRNA; actives raise or lower the signal. The essentials: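 Reporter transcripts read by RT-PCR with capillary electrophoresis fluorescence after a 24 h chemical exposure of HepG2 cells transiently transfected with multiple cis-element reporter units. Gain or loss fitted against DMSO.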

Assay [4] is described as follows: ATG_ISRE_CIS: Attagene CIS-FACTORIAL HepG2 Assay for human Interferon Regulatory Factor 1 (IRF1) binding to an Interferon-Stimulated Response Element (ISRE) (AID 2282948). Conditions: HepG2 ISRE cis-reporter (Attagene), mRNA transcription readout; actives raise or lower the signal. The procedure, abridged: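 Endogenous transcription factor activity read as reporter transcript abundance via RT-PCR and capillary electrophoresis. HepG2 cells transiently transfected, 24 h chemical exposure. Gain or loss fitted against DMSO baseline.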

Assay [5] in a line: ATG_M_32_CIS: Attagene CIS-FACTORIAL HepG2 Assay for M32 Transcription Factor (Internal Marker) (AID 2282949).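 Further: background control marker of the multiplexed CIS panel rather than a real target.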 Conditions: HepG2 Attagene cis-factorial M32 reporter, mRNA; actives raise or lower the signal. The essentials:
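HepG2 transfectants (cis-regulated reporter transcription units) dosed 24 h. Reporter mRNA by RT-PCR plus CE, analysed as gain or loss relative to DMSO.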

The nature of assay [6]: ATG_M_06_CIS: Attagene CIS-FACTORIAL HepG2 Assay for M06 Transcription Factor (Internal Marker) (AID 2282950). Conditions: HepG2 Attagene CIS-FACTORIAL M06 internal marker reporter; actives raise or lower the signal. The procedure, abridged: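 Read-out is fluorescence of labelled reporter cDNA fragments resolved by capillary electrophoresis after RT-PCR. Cells: HepG2 carrying transfected cis-promoter reporter units, treated 24 h. Gain or loss of signal fitted relative to DMSO.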

The target in assay [7] is Hepatocyte nuclear factor 6 (Homo sapiens) (UniProt Q9UBC0). The experiment in a line: ATG_HNF6_CIS: Attagene CIS-FACTORIAL HepG2 Assay for human Hepatocyte Nuclear Factor 6 (HNF6) (AID 2282952). Conditions: HepG2 Attagene cis-factorial HNF6 reporter transcription; actives raise or lower the signal. The essentials:
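Endogenous transcription factor activity in human HepG2 liver cells was captured through cis-regulated reporter constructs. After 24 h treatment, reporter mRNA was measured by RT-PCR with capillary electrophoresis, and activity was fitted in both directions relative to DMSO.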

Assay [8] concerns the target Heat shock factor protein 1 (Homo sapiens) (UniProt Q00613). The assay is described as follows: ATG_HSE_CIS: Attagene CIS-FACTORIAL HepG2 Assay for human Heat Shock Transcription Factor 1 (HSE) (AID 2282953). Conditions: HepG2 HSE cis-reporter, Attagene RNA transcription; actives raise or lower the signal. The procedure, abridged:
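HepG2, transient MRTU transfection, cis-promoter reporters (endogenous TF activity). 24 h compound. RNA → oligo(dT) RT → PCR → 6-FAM primer extension → HpaI cut → CE. Bidirectional fit vs DMSO.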

Assay [9] is described as follows: ATG_MRE_CIS: Attagene CIS-FACTORIAL HepG2 Assay for human Metal Responsive Element (MRE) (AID 2282954). Particulars: HepG2 MRE cis-reporter transcription, Attagene multiplex; actives raise or lower the signal. The essentials: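 Endogenous MRE-dependent transcription read as reporter mRNA in transiently transfected human HepG2 cells at 24 h. RNA reverse-transcribed, PCR-amplified, labelled and resolved by capillary electrophoresis; gain or loss relative to DMSO.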

Assay [10] concerns the target Paired box protein Pax-6 (Homo sapiens) (UniProt P26367). The experiment in a line: ATG_Pax6_CIS: Attagene CIS-FACTORIAL HepG2 Assay for human Paired Box 6 (PAX6) (AID 2282956). Conditions: HepG2 CIS-FACTORIAL PAX6 reporter transcription, RNA readout; actives raise or lower the signal. The procedure, abridged: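 Read-out is reporter transcript level, measured by RT-PCR with fluorescent primer extension and capillary electrophoresis after 24 h dosing of transfected HepG2 cells. Activity in either direction fitted relative to DMSO control.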

A short description of assay [11]: ATG_PXRE_CIS: Attagene CIS-FACTORIAL HepG2 Assay for human Pregnane X Receptor Element (PXRE) (AID 2282957). Conditions: HepG2 Attagene CIS-FACTORIAL PXRE reporter, mRNA; actives raise or lower the signal. The essentials: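 Endogenous transcription factor activity in HepG2 was gauged through induction of reporter mRNA driven by a cis-regulating promoter element, sampled 24 h post-treatment. Activity was fitted in both directions against DMSO negative control.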

A short description of assay [12]: ATG_PPRE_CIS: Attagene CIS-FACTORIAL HepG2 Assay for human Peroxisome Proliferator-activated Response Element (PPRE) (AID 2282958). Conditions: HepG2 PPRE cis-element reporter, Attagene transcription factor profiling; actives raise or lower the signal. The procedure, abridged: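 HepG2 cells are transiently transfected with multiplexed cis-promoter reporter units to report endogenous PPAR activity. After 24 h dosing, reporter mRNA is read by RT-PCR and capillary electrophoresis. Fitting is bidirectional against DMSO.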

Assay [13] is described as follows: ATG_RORE_CIS: Attagene CIS-FACTORIAL HepG2 Assay for human RAR-related Orphan Receptor Element (RORE) (AID 2282959). Particulars: HepG2 Attagene cis-factorial RORE reporter, mRNA; actives raise or lower the signal. The procedure, abridged: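 HepG2 cells carrying transiently transfected cis-regulated reporter units; RORE-driven reporter mRNA quantified 24 h post-dosing by RT-PCR, 6-FAM primer extension, HpaI digestion and capillary electrophoresis. Bidirectional fit versus DMSO.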

Assay [14] is described as follows: ATG_Sox_CIS: Attagene CIS-FACTORIAL HepG2 Assay for human SRY-box transcription factor (SOX) (AID 2282960). Conditions: HepG2 Attagene cis-factorial SOX reporter, mRNA; actives raise or lower the signal. The essentials: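 HepG2 cells transiently transfected with multiple cis-regulated reporter units, then dosed for 24 h. Reporter mRNA quantified by RT-PCR, fluorescent labelling, HpaI digestion and capillary electrophoresis; bidirectional fit versus DMSO.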

Assay [15] deals with Transcription factor Sp1 (Homo sapiens) (UniProt P08047). The assay is described as follows: ATG_Sp1_CIS: Attagene CIS-FACTORIAL HepG2 Assay for human Specificity Protein 1 (Sp1) (AID 2282961). Conditions: HepG2 Sp1 cis-reporter transcription, actives raise or lower the signal. The essentials: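 HepG2 cells transiently transfected with multiplexed cis-regulated reporter constructs, chemical exposure 24 h. Reporter mRNA quantified by RT-PCR with capillary electrophoresis; bidirectional fit relative to DMSO.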

Assay [16] in a line: ATG_SREBP_CIS: Attagene CIS-FACTORIAL HepG2 Assay for human Sterol Regulatory Element Binding (SREBP) (AID 2282962). Conditions: HepG2 Attagene cis-factorial SREBP reporter, mRNA; actives raise or lower the signal. The essentials: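 Endogenous SREBP activity read as cis-element-driven reporter transcript in transiently transfected HepG2, 24 h post-dosing; quantified via RT-PCR plus capillary electrophoresis of fluorescent fragments. Gain or loss of signal fitted relative to DMSO baseline.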

In assay [17] the target is Signal transducer and activator of transcription 3 (Homo sapiens) (UniProt P40763). The assay is described as follows: ATG_STAT3_CIS: Attagene CIS-FACTORIAL HepG2 Assay for human Signal Transducer and Activator of Transcription 3 (STAT3) (AID 2282963). Particulars: HepG2, Attagene cis-factorial STAT3 reporter transcription; actives raise or lower the signal. The procedure, abridged:
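Readout is reporter transcript quantified by RT-PCR and capillary electrophoresis, with 6-FAM primer extension and HpaI digestion. Total RNA is taken 24 h after dosing transiently transfected HepG2 carrying cis-regulated reporter units. Bidirectional fit against DMSO.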

Assay [18] is described as follows: ATG_TA_CIS: Attagene CIS-FACTORIAL HepG2 Assay for human TA Basal Promoter (AID 2282964). Particulars: HepG2 Attagene CIS-factorial TA basal promoter reporter; actives raise or lower the signal. The essentials:
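Read-out: fluorescent reporter-transcript fragments resolved by capillary electrophoresis after RT-PCR and HpaI digestion. Source: HepG2 cells carrying transiently transfected multi-reporter cis constructs, treated 24 h. Endpoint fitted bidirectionally relative to DMSO.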

The target of assay [19] is Hypoxia-inducible factor 1-alpha (Homo sapiens) (UniProt Q16665). The experiment in a line: ATG_HIF1a_CIS: Attagene CIS-FACTORIAL HepG2 Assay for human Hypoxia Inducible Factor 1 (HIF1A) (AID 2282951). Conditions: HepG2 Attagene cis-factorial HIF1a reporter transcription; actives raise or lower the signal. The procedure, abridged: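 HepG2 cells transiently transfected with multiple cis-regulated reporter transcription units measure endogenous transcription factor activity. After 24 h exposure, reporter mRNA is quantified by RT-PCR with 6-FAM labelling, HpaI digestion and capillary electrophoresis. Bidirectional fitting against DMSO.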

The nature of assay [20]: ATG_PBREM_CIS: Attagene CIS-FACTORIAL HepG2 Assay for human Phenobarbital-responsive Enhancer Module (PBREM) (AID 2282955). Particulars: HepG2 PBREM cis-reporter, Attagene multiplexed transcription; actives raise or lower the signal. The procedure, abridged: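 HepG2 cells transiently transfected with multiple cis-regulated reporter units measure endogenous transcription factor activity; 24 h compound exposure. Reporter mRNA quantified by RT-PCR, fluorescent labelling, HpaI digestion and capillary electrophoresis; bidirectional fit versus DMSO.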

Sequence of Hepatocyte nuclear factor 6 (Homo sapiens) (Q9UBC0 whole entry, looked up): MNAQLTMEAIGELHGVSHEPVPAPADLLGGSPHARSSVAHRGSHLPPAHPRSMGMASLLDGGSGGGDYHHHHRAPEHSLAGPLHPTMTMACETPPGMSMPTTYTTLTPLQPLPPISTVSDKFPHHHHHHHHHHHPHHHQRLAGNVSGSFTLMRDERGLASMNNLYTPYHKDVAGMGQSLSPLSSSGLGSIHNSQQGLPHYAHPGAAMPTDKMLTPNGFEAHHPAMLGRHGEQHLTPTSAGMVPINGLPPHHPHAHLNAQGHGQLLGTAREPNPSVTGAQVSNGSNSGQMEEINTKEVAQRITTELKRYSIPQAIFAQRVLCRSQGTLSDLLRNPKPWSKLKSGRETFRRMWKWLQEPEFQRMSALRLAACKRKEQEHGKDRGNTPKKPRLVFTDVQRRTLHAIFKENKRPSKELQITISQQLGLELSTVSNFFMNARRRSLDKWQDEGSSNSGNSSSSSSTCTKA
Sequence of Paired box protein Pax-6 (Homo sapiens) (P26367 whole entry, looked up): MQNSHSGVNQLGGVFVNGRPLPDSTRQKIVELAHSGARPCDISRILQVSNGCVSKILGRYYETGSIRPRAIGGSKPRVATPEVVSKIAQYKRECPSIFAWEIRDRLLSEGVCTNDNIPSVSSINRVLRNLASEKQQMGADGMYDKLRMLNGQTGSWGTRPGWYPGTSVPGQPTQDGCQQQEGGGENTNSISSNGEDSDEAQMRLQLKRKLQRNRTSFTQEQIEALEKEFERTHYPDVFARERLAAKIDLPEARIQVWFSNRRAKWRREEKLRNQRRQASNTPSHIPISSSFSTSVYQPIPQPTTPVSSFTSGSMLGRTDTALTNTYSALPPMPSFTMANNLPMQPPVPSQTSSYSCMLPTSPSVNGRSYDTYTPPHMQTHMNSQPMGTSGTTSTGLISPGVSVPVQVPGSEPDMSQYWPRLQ
Sequence of Heat shock factor protein 1 (Homo sapiens) (Q00613 whole entry, looked up): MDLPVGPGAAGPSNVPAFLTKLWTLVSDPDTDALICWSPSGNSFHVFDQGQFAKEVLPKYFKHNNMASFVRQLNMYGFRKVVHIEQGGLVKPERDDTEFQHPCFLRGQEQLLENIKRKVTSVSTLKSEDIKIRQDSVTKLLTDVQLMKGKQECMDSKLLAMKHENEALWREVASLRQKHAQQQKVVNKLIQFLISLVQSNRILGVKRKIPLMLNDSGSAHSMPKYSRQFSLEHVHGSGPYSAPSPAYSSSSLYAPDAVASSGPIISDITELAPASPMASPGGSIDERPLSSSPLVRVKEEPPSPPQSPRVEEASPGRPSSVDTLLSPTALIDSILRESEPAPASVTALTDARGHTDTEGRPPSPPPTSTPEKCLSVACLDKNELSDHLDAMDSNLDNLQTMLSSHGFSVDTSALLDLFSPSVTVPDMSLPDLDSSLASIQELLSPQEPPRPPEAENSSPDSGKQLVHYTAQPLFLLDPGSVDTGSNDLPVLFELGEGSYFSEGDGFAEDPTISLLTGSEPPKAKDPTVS
Sequence of Bile acid receptor (Homo sapiens) (Q96RI1 whole entry, looked up): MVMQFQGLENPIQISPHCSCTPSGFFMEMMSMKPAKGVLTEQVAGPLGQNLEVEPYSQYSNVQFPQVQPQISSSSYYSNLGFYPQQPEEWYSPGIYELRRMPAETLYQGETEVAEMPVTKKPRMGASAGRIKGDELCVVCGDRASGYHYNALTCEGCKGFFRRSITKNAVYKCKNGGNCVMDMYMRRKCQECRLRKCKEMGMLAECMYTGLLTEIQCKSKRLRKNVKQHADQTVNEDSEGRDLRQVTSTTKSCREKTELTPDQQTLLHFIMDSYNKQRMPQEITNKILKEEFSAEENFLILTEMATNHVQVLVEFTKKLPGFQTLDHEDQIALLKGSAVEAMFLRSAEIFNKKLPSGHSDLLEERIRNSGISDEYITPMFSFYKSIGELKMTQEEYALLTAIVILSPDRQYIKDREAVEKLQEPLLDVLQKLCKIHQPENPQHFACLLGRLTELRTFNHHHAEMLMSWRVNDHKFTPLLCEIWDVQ
Sequence of Transcription factor Sp1 (Homo sapiens) (P08047 whole entry, looked up): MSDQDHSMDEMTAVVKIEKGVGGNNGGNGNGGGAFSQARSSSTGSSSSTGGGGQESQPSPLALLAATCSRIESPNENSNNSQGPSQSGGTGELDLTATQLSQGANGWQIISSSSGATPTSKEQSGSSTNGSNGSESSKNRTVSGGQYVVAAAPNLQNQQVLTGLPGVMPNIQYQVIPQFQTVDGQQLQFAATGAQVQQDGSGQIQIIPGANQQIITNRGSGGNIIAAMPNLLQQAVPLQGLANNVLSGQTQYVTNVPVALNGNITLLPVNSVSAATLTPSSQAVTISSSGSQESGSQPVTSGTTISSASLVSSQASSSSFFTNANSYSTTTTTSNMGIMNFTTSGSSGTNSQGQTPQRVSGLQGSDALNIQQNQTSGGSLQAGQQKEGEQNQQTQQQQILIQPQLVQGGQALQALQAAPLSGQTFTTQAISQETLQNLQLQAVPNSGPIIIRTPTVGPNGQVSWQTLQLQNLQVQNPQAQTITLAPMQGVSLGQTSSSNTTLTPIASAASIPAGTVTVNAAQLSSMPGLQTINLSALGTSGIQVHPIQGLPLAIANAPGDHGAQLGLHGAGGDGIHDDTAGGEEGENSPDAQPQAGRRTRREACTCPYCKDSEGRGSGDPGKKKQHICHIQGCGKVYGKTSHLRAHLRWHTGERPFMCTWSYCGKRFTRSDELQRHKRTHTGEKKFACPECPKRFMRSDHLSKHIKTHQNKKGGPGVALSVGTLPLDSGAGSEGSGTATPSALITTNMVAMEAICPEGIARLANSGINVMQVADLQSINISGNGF
Sequence of Signal transducer and activator of transcription 3 (Homo sapiens) (P40763 whole entry, looked up): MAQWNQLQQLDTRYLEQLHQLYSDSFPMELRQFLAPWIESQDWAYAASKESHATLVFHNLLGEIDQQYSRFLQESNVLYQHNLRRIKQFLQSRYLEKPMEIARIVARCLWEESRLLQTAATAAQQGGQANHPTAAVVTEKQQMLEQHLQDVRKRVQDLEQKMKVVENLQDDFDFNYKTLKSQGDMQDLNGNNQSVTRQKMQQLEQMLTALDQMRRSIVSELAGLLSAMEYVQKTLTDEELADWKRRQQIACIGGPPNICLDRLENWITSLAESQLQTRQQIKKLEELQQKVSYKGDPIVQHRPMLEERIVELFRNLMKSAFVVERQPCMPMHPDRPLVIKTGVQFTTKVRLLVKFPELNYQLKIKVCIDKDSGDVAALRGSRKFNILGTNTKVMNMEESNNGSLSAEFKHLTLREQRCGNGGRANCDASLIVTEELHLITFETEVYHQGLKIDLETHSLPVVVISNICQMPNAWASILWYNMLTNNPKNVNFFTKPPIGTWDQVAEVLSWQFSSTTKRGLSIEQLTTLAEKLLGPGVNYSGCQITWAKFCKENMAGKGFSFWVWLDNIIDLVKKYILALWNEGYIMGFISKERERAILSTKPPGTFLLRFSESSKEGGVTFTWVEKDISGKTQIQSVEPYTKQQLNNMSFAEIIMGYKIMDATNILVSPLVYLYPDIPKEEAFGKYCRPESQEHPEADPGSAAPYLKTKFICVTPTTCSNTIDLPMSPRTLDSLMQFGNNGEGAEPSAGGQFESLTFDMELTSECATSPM
Sequence of Hypoxia-inducible factor 1-alpha (Homo sapiens) (Q16665 whole entry, looked up): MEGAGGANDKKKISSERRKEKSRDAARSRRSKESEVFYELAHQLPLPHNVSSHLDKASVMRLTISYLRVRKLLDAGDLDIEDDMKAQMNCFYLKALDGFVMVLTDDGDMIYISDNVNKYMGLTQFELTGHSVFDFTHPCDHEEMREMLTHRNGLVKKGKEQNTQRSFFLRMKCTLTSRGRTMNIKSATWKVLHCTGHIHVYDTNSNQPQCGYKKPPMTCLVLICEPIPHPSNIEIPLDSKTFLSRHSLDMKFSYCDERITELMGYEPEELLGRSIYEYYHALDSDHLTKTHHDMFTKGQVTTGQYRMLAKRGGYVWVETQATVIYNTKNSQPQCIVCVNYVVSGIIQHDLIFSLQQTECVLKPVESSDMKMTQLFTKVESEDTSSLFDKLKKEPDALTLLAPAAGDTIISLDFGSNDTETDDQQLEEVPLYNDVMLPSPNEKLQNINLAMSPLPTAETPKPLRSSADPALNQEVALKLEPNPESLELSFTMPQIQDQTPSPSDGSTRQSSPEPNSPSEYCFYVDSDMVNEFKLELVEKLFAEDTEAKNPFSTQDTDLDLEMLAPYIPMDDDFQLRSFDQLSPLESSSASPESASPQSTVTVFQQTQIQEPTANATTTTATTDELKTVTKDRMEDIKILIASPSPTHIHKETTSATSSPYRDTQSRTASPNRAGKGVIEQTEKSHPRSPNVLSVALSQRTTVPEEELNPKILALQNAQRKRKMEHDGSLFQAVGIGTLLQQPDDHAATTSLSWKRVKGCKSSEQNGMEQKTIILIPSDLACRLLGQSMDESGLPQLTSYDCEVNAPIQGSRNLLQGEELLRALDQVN

In the case of `CCN(CC)c1ccc2c(c1)Oc1cc(N(CC)CC)ccc1C21OC(=O)c2ccccc21`, the call in [1], in assay [2], in [3], in [5], in [6] and in assay [7] was inactive. For the same compound, the result in assay [8], in [9], in [10], in [12], in [13] and in assay [14] was inactive. In addition, the call in [15], in assay [17] and in assay [18] was inactive. Moreover, the AC50 in assay [4] was 55.3 µM (active); in [11], 1.04 µM (active); in assay [16], 17.6 µM (active).
Turning to `OCC(F)(F)C(F)(F)C(F)(F)C(F)(F)C(F)(F)C(F)(F)C(F)(F)C(F)(F)CO`, the compound was classed as inactive in assay [1], in [2], in assay [3], in assay [4], in assay [5] and in assay [6]. Also, the compound was classed as inactive in assay [19], in [7], in assay [8], in [9], in assay [10] and in assay [12]. Further, the outcome in assay [13], in assay [14], in assay [15], in assay [16] and in [18] was inactive. Besides, the AC50 in assay [11] was 16.6 µM (active).
As to `CN1CN(C)CN(C)C1`, the compound was classed as inactive in assay [1], in assay [2], in assay [3], in [5], in [6] and in [7]. Further, the result in assay [20], in assay [12], in assay [13], in assay [14], in assay [15] and in [16] was inactive. The half-maximal activity concentration (AC50) in assay [4] is 74.3 µM (active); in [8], 160 µM (active); in assay [9], 182 µM (active); in [11], 49.5 µM (active).
Consider `CCN=c1cc2oc3cc(NCC)c(C)cc3c(-c3ccccc3C(=O)OCC)c-2cc1C`, for which the AC50 is 16.3 µM (active) in [1]; 16.5 µM (active) in [2]; 8.05 µM (active) in assay [4]; 17 µM (active) in [8]; 9.29 µM (active) in [9]; 8.69 µM (active) in assay [10]. Further, the AC50 in assay [12] was 17 µM (active); in [14], 15.9 µM (active); in assay [15], 9.7 µM (active); in assay [16], 15.5 µM (active); in assay [18], 11.1 µM (active). The compound was classed as inactive in assay [3], in assay [5], in [6], in [7], in [20] and in [11]. Moreover, the compound was called inactive in [13] and in [17].

By AC50 is commonly meant the concentration at which the activity in the assay is half-maximal.
